# Laboratory results as given in PubChem BioAssay (NCATS).
# Inconclusive results are not listed. Entries that show only a call come without a potency. The source made the active and inactive calls. The call rests on the fitted dose curve; in most records, active means well fitted curve in the direction sought with a large enough effect; inconclusive means small, poorly fitted or top-dose-only effect, or another doubt; inactive means no such curve, though single readings can be large; an effect the other way counts as inactive or inconclusive. Non-standard residues stand in square brackets, D forms with d. Residues, ends and D or L forms follow the SMILES beside them. Dip = N[C@H](C(=O)O)C(c1ccccc1)c1ccccc1
# Assays:
# [1] = BET inhibitor-based combinations targeting novel dependencies in MECOM-rearranged (r) AML: UCSD-AML1 cell line (AID 2202235); further: nearly all actives have a fitted effect of over 40% in size
# In short: (§1)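 Using pin-tool transfer, drugs were added in 11 doses to cells (500/well), incubated 48 hr, and assessed with CellTiter-Glo. Z-AUC is a mean-centring transformation applied separately to each screened line.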
# [2] = BET inhibitor-based combinations targeting novel dependencies in MECOM-rearranged (r) AML: AML-194 cell line (AID 2202237; further: nearly all actives have a fitted effect of over 40% in size)
# In short: (§2)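 Viability of cells (500 per well) is scored by luminescent CellTiter-Glo at 48 hr post-dosing. Eleven-point titrations are normalized to DMSO and empty controls and reduced to AUC values.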
# [3] = BET inhibitor-based combinations targeting novel dependencies in MECOM-rearranged (r) AML: HNT-34 cell line (AID 2202234); further: nearly all actives have a fitted effect of over 35% in size
# In short: as §1
# [4] = BET inhibitor-based combinations targeting novel dependencies in MECOM-rearranged (r) AML: AML-191 cell line (AID 2202236; further: nearly all actives have a fitted effect of over 35% in size)
# In short: as §2
# [5] = BET inhibitor-based combinations targeting novel dependencies in MECOM-rearranged (r) AML: MV-4-11 cell line (AID 2202233); further: nearly all actives have a fitted effect of over 45% in size
# In short: as §1
# Potency means the concentration at half of the fitted maximal effect.
smiles,measurement,setting,value
CCN(CC)C(=O)Cc1csc(NS(=O)(=O)c2cccc(Cl)c2C)n1,Potency,[1],inactive
same,Potency,[2],inactive
NCCCC[C@H](NC(=O)[C@@H](NC(=O)[C@H](Cc1c[nH]c2ccccc12)NC(=O)[C@H](CCCCN)NC(=O)[C@H](CCCCN)NC(=O)[C@H](Cc1c[nH]c2ccccc12)NC(=O)[C@H](Cc1c[nH]c2ccccc12)NC(=O)[C@H](CCCCN)NC(=O)[C@@H](N)CCCCN)C(c1ccccc1)c1ccccc1)C(N)=O (H-KKWWKKW[Dip]K-NH2),Potency,[1],inactive
same,Potency,[2],inactive
CC(=O)N1CCN(c2ccc(NC(=O)Cc3cnc(-c4ccnc(F)c4)c(C)c3)nc2)CC1,Potency,[3],inactive
same,Potency,[2],inactive
CC1=C(c2ccc(O)cc2)[C@H](c2ccc(OCCN3CCCCC3)cc2)Oc2cc(O)ccc21,Potency,[2],inactive
NC(=O)c1cccc2c(NC(CN3CCC3)c3ccc(Cl)c(C(F)(F)F)c3)ncnc12 (configuration not stated),Potency,[4],20.9 µM (active)
same,Potency,[2],16.6 µM (active)
O=C(Nc1cnccc1Cl)N1CCN(Cc2ccc3c(c2)OC(F)(F)O3)CC1,Potency,[1],inactive
same,Potency,[2],inactive
C=C[C@@H]1CN2CCC1C[C@H]2[C@H](O)c1ccnc2ccc(OC)cc12 (some centres not stated),Potency,[5],16.6 µM (active)
same,Potency,[1],inactive
same,Potency,[4],inactive
same,Potency,[2],inactive
C/C(O)=C(\C#N)C(=O)Nc1ccc(C(F)(F)F)cc1,Potency,[3],14.8 µM (active)
same,Potency,[1],inactive
COc1cc(N2CCN(C)CC2)ccc1Nc1ncc2c(n1)N(C)c1ccccc1C(=O)N2,Potency,[5],18.6 µM (active)
same,Potency,[4],26.3 µM (active)
O=C(CCNC(=O)c1ccc(OC(F)(F)F)cc1)N[C@@H]1CCCc2ccccc21,Potency,[1],inactive
same,Potency,[2],inactive
CCOC(=N)c1nc2ccc3ncnc(Nc4cc(F)c(F)cc4Cl)c3c2s1,Potency,[5],16.6 µM (active)
same,Potency,[4],5.25 µM (active)
same,Potency,[2],6.61 µM (active)
O=C(NO)C1(CS(=O)(=O)c2ccc(Oc3ccc(Cl)cc3)cc2)CCOCC1,Potency,[3],8.33 µM (active)
CCOc1cc(CC(=O)N[C@@H](CC(C)C)c2ccccc2N2CCCCC2)ccc1C(=O)O,Potency,[3],inactive
same,Potency,[1],inactive
same,Potency,[4],inactive
Cc1noc(-c2ccc(-c3ccc(C4(C(=O)O)CC4)cc3)cc2)c1NC(=O)O[C@H](C)c1ccccc1,Potency,[1],inactive
same,Potency,[2],inactive
C#C[C@]1(O)CC[C@H]2[C@@H]3CCc4cc(O)ccc4[C@H]3CC[C@@]21C,Potency,[5],20.9 µM (active)
same,Potency,[2],20.9 µM (active)
COc1ccc2c(c1)[C@]1(C[C@H]1c1ccc3c(/C=C/c4ccc(CN5C[C@@H](C)O[C@@H](C)C5)cc4)n[nH]c3c1)C(=O)N2,Potency,[3],1.32 µM (active)
same,Potency,[1],18.6 µM (active)
same,Potency,[4],0.417 µM (active)
same,Potency,[2],0.132 µM (active)
CCCCCCCCCCCCCC(=O)N[C@H](CO)[C@H](O)c1ccc([N+](=O)[O-])cc1,Potency,[1],inactive
same,Potency,[2],inactive
O=C(N[C@@H](c1ccccc1)[C@@H]1CCCCN1)c1cccc(C(F)(F)F)c1Cl,Potency,[3],18.6 µM (active)
C[C@@]1(c2ncncc2F)NC(=O)c2cc(-c3cn[nH]c3)ccc21,Potency,[5],14.8 µM (active)
same,Potency,[4],20.9 µM (active)
CCS(=O)(=O)c1ccc2oc(-c3ccc4ccccc4c3)nc2c1,Potency,[3],inactive
same,Potency,[1],inactive
Cc1cc(Oc2ccc3nc(COc4ccc(CC5SC(=O)NC5=O)cc4)n(C)c3c2)cc(C)c1N (configuration not stated),Potency,[3],inactive
same,Potency,[1],inactive
same,Potency,[2],inactive
CC(C)c1onc(-c2c(Cl)cccc2Cl)c1COc1ccc(/C=C/c2cccc(C(=O)O)c2)c(Cl)c1,Potency,[1],inactive
same,Potency,[4],inactive
same,Potency,[2],inactive
C/C=C/C[C@@H](C)C(=O)[C@H]1C(=O)N[C@@H](C(C)C)C(=O)N(C)CC(=O)N(C)[C@@H](CC(C)C)C(=O)N[C@@H](C(C)C)C(=O)N(C)[C@@H](CC(C)C)C(=O)N[C@@H](C)C(=O)N[C@H](C)C(=O)N(C)[C@@H](CC(C)C)C(=O)N(C)[C@@H](CC(C)C)C(=O)N(C)[C@@H](C(C)C)C(=O)N1C,Potency,[5],8.11 µM (active)
same,Potency,[4],9.1 µM (active)
CCCCN(CCCC)CCC(O)c1cc2c(Cl)cc(Cl)cc2c2cc(C(F)(F)F)ccc12 (configuration not stated),Potency,[5],18.6 µM (active)
same,Potency,[1],26.3 µM (active)
same,Potency,[2],29.5 µM (active)
Clc1cc(Cl)cc(CNc2ncncc2-c2ccc3c(c2)OCO3)c1,Potency,[5],23.5 µM (active)
same,Potency,[1],inactive
same,Potency,[2],26.3 µM (active)
